The record followed here is PubChem BioAssay (NCATS).

Several values for one entry are separate records, joined by “and”; a condition that tells them apart may be missing. Equal entries are not always repeated. Inconclusive results are not listed. Activity calls are given as the source filed them. Unless noted, calls come from the whole dose curve; as a rule, active = well fitted curve in the direction sought with a large enough effect; inconclusive = small, poorly fitted or top-dose-only effect, or another doubt; inactive = no such curve, though single readings can be large; an effect the other way counts as inactive or inconclusive.

Test [1] is described as follows: AP1 Signaling Pathway (AID 357; active = well fitted curve in either direction with a large enough effect, not every such curve was filed as active; note: % is set by controls: 0 for no effect and ±100 for the full control effect). The following applies: ME-180 AP-1-bla reporter, EGF-induced, beta-lactamase ratio, 5 h; at 7.69 µM (top of the series) unless noted. Summed up: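 AP-1-bla ME-180 cells with beta-lactamase reporter under AP-1 response element, stimulated with EC50 EGF; compounds titrated, 5 hours at 37 degrees Celsius. CCF4 read at 460/530 nm ratio; positive and negative modulators judged by AC50.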

Test [2] deals with Cytochrome P450 1A2 (Homo sapiens) (UniProt P05177). Put plainly: p450-cyp1a2 (AID 410; calls by dose curve). The essentials:
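Inhibition was calculated relative to 57 uM furafylline (full inhibition). The reaction used human CYP1A2 at 20nM with Luciferin-ME at its Km, 100uM, driven by an NADPH-regenerating system for 60 min at room temperature.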

Test [3] in a line: Stat Signaling Pathway (AID 446; active = well fitted curve in either direction with a large enough effect, not every such curve was filed as active;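 note: ME-180 cervical cancer cells given 40 pM IL-6 alongside compound; SIE-controlled beta-lactamase reporter measured as 460/530 nm FRET emission ratio; % is set by controls: 0 for no effect and ±100 for the full control effect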). The following applies: ME-180 SIE beta-lactamase reporter, IL-6 stimulated, 5 h. Summed up:
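Reporter line: ME-180 cervical carcinoma, SIE-beta-lactamase. Treatment: compound with 40 pM IL-6, 5 hrs, 37 C, in low-serum OPTI-MEM with 10 mM HEPES pH 7.3. Detection: 460/530 nm fluorescence.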

Test [4] deals with Glucocorticoid receptor (Homo sapiens) (UniProt P04150). Put plainly: GR-GFP Redistribution (AID 450;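 active = compounds whose dose series gives a full or clear partial fitted curve of increased nuclear translocation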; note: potency is the fitted concentration of half-maximal effect). The conditions noted are these: U2OS GR-GFP nuclear translocation, laser cytometry, 2 h.
Test [5] shares this target. Put plainly: GR-EFC Redistribution (AID 451; calls by dose curve; note: potency is the fitted concentration of half-maximal effect). The conditions noted are these: CHO-K1 GR-EFC translocation, beta-gal luminescence, 2 h. Summed up:
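CHO-K1 cells stably expressing nuclear-localized β-gal enzyme acceptor and GR fused C-terminally to the enzyme donor fragment; ligand-driven nuclear translocation restores β-gal by complementation. Compounds titrated up to 46 uM final, 2 h at 37 °C; luminescence read.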

Test [6] has as its target Mitogen-activated protein kinase 10 (Mus musculus) (UniProt Q61831). Put plainly: JNK3 AlphaScreen Assay (AID 530; active = well fitted curve in either direction with a large enough effect, not every such curve was filed as active;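 note: kinase came from lysate of stimulated human HepG2 cells; signal reports phosphorylation of biotinylated GST-cJun 1-79 at Ser73 with 10 µM ATP; % is set by controls: 0 for no effect and ±100 for the full control effect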). The essentials: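 JNK3 came from HepG2 lysates pre-activated with IL-1beta and TNF-alpha and phosphorylated biotinylated GST-cJun (1-79) at 10 uM ATP, pH 7.6, room temperature. Compounds were titrated. AlphaScreen signal used anti-phospho-cJun (Ser73) antibody.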
On the technique in general: Bead proximity is the source of the signal in Alpha formats.

Test [7] concerns the target 3',5'-cyclic-AMP phosphodiesterase 4B (Homo sapiens) (UniProt Q07343). Put plainly: qHTS Assay for Inhibitors of PDE-IV (AID 607; active = well fitted activation curve with a large enough effect in the main read-out, with a control signal flat, not every such curve was filed as active; note: % of control where 0% means no effect). The essentials: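 Cell-based read-out of cAMP via a modified cyclic nucleotide-gated channel and membrane potential dye (535/590 nm) in HEK293 cells expressing PDE4 endogenously. Compounds tested up to 22.9 uM final; 100 uM RO 20-1724 reference.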
Background: qHTS replaces the single test concentration by a dilution series.

The target in test [8] is Guanine nucleotide-binding protein G(i) subunit alpha-1 (Homo sapiens) (UniProt P63096). Put plainly: qHTS Assay for Inhibitors of RGS12 GoLoco Motif Activity (Green Fluorophore) (AID 879).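 Note: 0% = labeled peptide with Gαi1 and full inhibition = labeled peptide alone without protein; negative values mean loss of peptide binding seen as reduced polarization.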 Summed up: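 Fluorescence polarization assay: 50 nM Gαi1 with 10 nM FITC-labeled RGS12 GoLoco peptide in 10 mM Tris pH 7.5, 150 mM NaCl, 0.1 mM GDP, 0.05% NP40, 10 min at room temperature with compound.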

The target in test [9] is Cytochrome P450 3A4 (Homo sapiens) (UniProt P08684). Put plainly: qHTS Assay for Activators of Cytochrome P450 3A4 (AID 885). Note: nearly all actives have a fitted effect of over 65% in size. Summed up:
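Signal was normalized against complete inhibition by 57 uM ketoconazole. The reaction used 20nM CYP3A4 with 25uM Luciferin-PPXE, 10-min compound preincubation and a 60-min NADPH-supported step at RT.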

A short description of test [10]: qHTS Assay for Identification of Small Molecule Agonists for Thrombopoietin (TPO) Signaling Pathway (AID 917). Note: % is set by controls: 0 for no effect and ±100 for the full control effect. The essentials:
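We measured Glycoprotein IIb promoter–luciferase output in IL-3-starved Ba/F3 murine cells expressing the human TPO receptor after 24 hrs at 37 C with compounds and 26 pM TPO.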

In test [11] the target is Pyruvate kinase (Leishmania mexicana) (UniProt Q27686). Put plainly: qHTS Validation Assay for Inhibitors of Leishmania Mexicana Pyruvate Kinase (AID 945).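 Note: 0% = DMSO only neutral control wells.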 The essentials: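 Read-out: luminescence from PKLight stop/detection reagent, data normalized to DMSO. Reaction: 0.2 nM E451W LmPYK, 0.5 mM PEP, 0.1 mM ADP, pH 7.2, 1 h room temperature.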
Test [12] deals with Pyruvate kinase PKM (Homo sapiens) (UniProt P14618). Put plainly: qHTS Assay for Activators of Human Muscle Pyruvate Kinase (AID 954; active = well fitted curve in the direction sought with a large enough effect, not every such curve was filed as active;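 note: 0% = uninhibited enzyme and -100% = no enzyme or full thiadiazolimine inhibition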). Summed up: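 Human PKM2 activity is measured as ATP generation, detected by luciferase-coupled luminescence. The enzyme (0.1 nM) acts on 0.5 mM PEP and 0.1 mM ADP for 1 h at ambient temperature; data are normalized to uninhibited and full-inhibition wells.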

Test [13] deals with Alpha-galactosidase A (Homo sapiens) (UniProt P06280). Put plainly: Counterscreen for Glucocerebrosidase Inhibitors: qHTS Assay for Human alpha-Galactosidase at pH 4.5 (AID 992). Note: 0% is about no effect. The essentials: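 Quantitative HTS: compounds tested from 0.7 nM up to 77 uM against 2 nM enzyme with 80 uM 4-MU alpha-D-galactopyranoside. The 20 min room-temperature reaction is stopped with 1M NaOH/1M glycine, pH 10.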
(The purpose of a counterscreen is to sort out artefacts and off-target activity.)

The target in test [14] is alpha-glucosidase (Oryza sativa, rice) (UniProt Q653V4). Put plainly: Counterscreen for Glucocerebrosidase Inhibitors: qHTS Assay for Rice alpha-Glucosidase at pH 5.0 (AID 997).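 Note: 0% = full activity with enzyme and -100% = basal without enzyme.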 Summed up: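 Rice alpha-glucosidase (4 nM final) with 400 uM 4-methylumbelliferyl-alpha-D-glucopyranoside in citrate buffer pH 5.0, 20 min at room temperature, stopped at pH 10; fluorescence 365/440 nm, compounds 0.7 nM–77 uM, AC50 from Hill fits.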

A short description of test [15]: qHTS Assay for Lipid Storage Modulators (AID 1519; calls by dose curve). The conditions noted are these: Drosophila S3 cells, BODIPY lipid droplet/cell ratio, laser cytometry, cells loaded with oleic acid. Summed up: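 Cells seeded at 5,000 per well were treated with compounds over a concentration series and loaded with oleic acid (400 uM, as added). Lipid droplet fluorescence (488 nm excitation, 500-530 nm channel) was read by laser-scanning cytometry and normalized to 20 uM Triacsin C.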

Chain of Glucocorticoid receptor (Homo sapiens) (P04150 whole entry, looked up): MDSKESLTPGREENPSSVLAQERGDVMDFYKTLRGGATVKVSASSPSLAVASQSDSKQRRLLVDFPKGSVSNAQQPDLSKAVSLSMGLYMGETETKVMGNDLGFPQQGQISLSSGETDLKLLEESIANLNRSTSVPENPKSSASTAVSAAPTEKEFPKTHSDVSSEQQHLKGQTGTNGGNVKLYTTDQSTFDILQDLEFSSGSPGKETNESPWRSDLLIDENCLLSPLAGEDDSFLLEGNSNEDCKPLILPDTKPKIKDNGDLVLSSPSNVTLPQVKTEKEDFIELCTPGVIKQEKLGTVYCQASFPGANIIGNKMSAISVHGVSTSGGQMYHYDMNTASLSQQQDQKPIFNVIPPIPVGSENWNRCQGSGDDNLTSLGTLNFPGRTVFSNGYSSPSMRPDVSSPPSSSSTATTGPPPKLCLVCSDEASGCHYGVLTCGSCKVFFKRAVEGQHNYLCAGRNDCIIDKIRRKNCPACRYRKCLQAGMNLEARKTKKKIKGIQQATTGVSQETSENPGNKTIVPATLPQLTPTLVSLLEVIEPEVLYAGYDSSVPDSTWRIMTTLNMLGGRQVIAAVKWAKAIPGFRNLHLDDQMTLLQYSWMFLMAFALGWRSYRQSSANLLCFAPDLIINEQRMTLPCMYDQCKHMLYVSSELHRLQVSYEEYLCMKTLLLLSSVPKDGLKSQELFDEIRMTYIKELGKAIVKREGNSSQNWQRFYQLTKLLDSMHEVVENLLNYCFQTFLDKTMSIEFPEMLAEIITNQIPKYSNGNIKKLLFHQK
Chain of Cytochrome P450 1A2 (Homo sapiens) (P05177 whole entry, looked up): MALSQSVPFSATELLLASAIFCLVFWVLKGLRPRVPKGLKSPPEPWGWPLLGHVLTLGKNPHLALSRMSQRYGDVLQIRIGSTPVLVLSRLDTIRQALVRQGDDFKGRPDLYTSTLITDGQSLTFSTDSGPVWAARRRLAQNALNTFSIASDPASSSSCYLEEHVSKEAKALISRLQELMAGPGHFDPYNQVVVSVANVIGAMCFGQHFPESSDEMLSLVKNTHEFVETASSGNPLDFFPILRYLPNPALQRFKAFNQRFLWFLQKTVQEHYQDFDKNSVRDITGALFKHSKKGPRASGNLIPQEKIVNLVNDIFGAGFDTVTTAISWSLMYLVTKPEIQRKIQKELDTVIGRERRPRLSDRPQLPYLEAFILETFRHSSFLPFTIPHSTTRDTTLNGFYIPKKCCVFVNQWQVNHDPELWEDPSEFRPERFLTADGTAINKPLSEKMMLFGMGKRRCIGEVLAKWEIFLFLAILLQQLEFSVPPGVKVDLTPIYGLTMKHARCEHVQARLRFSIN
Chain of Cytochrome P450 3A4 (Homo sapiens) (P08684 whole entry, looked up): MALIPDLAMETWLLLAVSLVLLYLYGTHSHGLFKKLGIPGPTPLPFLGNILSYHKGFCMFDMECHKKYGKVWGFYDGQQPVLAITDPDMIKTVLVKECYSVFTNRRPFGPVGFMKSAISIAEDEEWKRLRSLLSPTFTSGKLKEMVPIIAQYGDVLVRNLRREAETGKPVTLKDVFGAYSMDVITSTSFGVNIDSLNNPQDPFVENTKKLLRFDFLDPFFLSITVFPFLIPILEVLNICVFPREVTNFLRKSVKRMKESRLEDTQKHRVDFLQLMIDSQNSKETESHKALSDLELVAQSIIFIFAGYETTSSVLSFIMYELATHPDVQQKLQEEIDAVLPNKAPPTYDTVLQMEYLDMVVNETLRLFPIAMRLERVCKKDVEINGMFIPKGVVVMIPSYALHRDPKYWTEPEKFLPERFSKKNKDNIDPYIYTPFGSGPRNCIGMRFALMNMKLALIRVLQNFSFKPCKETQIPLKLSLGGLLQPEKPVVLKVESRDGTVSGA
Chain of Alpha-galactosidase A (Homo sapiens) (P06280 whole entry, looked up): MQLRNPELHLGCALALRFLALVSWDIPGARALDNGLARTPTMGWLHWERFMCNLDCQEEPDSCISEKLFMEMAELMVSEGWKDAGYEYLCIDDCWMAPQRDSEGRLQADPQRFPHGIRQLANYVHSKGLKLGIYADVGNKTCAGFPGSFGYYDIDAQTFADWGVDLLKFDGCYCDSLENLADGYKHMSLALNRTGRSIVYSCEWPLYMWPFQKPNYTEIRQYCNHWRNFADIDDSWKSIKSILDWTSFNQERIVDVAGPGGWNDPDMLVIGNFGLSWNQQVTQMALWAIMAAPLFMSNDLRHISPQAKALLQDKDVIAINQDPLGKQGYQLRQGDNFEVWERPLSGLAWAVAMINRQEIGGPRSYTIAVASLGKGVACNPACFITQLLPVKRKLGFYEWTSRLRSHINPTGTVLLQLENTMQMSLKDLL
Chain of Pyruvate kinase (Leishmania mexicana) (Q27686 2-499 E452W): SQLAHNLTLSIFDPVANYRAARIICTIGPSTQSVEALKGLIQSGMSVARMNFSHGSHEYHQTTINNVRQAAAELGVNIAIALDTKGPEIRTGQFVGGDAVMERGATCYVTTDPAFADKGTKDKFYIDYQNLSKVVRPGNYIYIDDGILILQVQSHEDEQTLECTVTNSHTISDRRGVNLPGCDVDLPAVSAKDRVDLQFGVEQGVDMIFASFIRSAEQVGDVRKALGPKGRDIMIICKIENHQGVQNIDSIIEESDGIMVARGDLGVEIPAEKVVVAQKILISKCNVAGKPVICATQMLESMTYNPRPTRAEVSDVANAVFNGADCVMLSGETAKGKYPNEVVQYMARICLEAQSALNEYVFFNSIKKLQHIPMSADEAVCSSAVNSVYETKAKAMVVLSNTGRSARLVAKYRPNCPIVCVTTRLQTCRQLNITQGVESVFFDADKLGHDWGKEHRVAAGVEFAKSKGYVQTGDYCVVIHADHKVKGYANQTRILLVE
Chain of 3',5'-cyclic-AMP phosphodiesterase 4B (Homo sapiens) (Q07343 whole entry, looked up): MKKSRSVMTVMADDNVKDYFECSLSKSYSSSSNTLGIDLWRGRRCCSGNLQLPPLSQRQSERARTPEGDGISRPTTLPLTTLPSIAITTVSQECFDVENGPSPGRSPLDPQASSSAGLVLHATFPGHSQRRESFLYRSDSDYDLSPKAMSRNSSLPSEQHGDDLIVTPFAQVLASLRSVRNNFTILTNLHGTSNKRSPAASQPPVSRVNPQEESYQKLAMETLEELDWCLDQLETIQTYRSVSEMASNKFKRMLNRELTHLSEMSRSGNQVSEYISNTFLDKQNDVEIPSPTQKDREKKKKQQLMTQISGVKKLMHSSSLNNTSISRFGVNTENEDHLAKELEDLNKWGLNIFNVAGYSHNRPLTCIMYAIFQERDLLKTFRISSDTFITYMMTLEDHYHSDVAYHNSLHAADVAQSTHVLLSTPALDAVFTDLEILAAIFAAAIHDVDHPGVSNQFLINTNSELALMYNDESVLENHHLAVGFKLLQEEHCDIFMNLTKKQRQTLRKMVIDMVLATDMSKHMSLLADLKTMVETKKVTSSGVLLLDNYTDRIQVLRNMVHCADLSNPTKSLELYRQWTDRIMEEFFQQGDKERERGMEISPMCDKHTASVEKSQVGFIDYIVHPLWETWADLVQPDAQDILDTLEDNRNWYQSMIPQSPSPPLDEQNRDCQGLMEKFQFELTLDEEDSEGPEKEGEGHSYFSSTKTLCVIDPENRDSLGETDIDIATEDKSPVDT
Chain of Pyruvate kinase PKM (Homo sapiens) (P14618 whole entry, looked up): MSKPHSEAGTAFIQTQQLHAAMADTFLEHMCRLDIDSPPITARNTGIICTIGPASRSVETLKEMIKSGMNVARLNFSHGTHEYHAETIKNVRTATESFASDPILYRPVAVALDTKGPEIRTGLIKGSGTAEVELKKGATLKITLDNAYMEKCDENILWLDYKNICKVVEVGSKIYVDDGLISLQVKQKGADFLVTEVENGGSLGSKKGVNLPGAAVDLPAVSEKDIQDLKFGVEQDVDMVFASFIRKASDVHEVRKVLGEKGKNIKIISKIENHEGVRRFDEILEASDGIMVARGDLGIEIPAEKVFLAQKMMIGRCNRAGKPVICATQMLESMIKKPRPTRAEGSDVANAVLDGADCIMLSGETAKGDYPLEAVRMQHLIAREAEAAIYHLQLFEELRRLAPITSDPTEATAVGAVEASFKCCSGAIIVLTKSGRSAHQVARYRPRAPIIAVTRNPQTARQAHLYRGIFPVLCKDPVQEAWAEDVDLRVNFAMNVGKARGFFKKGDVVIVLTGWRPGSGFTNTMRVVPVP
Chain of Guanine nucleotide-binding protein G(i) subunit alpha-1 (Homo sapiens) (P63096 whole entry, looked up): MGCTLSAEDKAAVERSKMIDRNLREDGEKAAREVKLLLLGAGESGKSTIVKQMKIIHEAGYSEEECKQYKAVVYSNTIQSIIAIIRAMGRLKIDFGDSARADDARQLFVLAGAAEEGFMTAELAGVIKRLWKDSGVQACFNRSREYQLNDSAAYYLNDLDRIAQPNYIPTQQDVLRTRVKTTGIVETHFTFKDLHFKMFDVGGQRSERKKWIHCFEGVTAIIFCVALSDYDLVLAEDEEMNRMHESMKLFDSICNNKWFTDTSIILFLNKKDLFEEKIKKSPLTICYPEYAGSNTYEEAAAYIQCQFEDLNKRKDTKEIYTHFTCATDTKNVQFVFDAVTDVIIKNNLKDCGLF

On to `Cc1ccccc1[C@@H](OCCN(C)C)c1ccccc1`, for which the activity change, negative = inhibition in test [1] was 26.9% [at 17.2 µM] (inactive); in [15] (at 25.7 µM (top of the series)) it was -1.18% (inactive). Moreover, the Potency entry in test [2], in [6], in test [7], in [8] and in test [9] was “inactive” in each case. Also, the activity, negative = inhibition in [3] (at 17.2 µM (top of the series)) was 5.39% (inactive); in [3] (at 38 µM (top of the series)) it was 20.8% (inactive). Further, the Potency in [4] was > 46 µM (inactive) and > 20.6 µM (inactive); in test [5] it was > 46 µM (inactive) and > 20.6 µM (inactive). In addition, the compound was classed as inactive in test [10], in test [11], in test [12], in [13] and in test [14]. The max response in [15] (measured here: cell count channel max response) amounted to 0.329%; in test [15] (measured here: lipid channel max response) it was 1.49%.
